# Test results: PubChem BioAssay AID602233 (National Center for Advancing Translational Sciences (NCATS), 2012)
# Out of some 380,000 compounds screened, about 170 (0.045%) were called active. The list comes from a sample in which actives are over-represented; it also holds similar structures and randomly drawn compounds. Unmarked numbers belong to inactive results. The call rests on the fitted dose curve; in most records, active means well fitted inhibition curve with a large enough effect; inconclusive means small, poorly fitted or top-dose-only effect; inactive means no such curve, though single readings can be large or run the other way.
# Target: Phosphoglycerate kinase, glycosomal (Trypanosoma brucei brucei) (UniProt P07378)
# Assay: qHTS Assay to Find Inhibitors of Phosphoglycerate Kinase; further: nearly all actives have a fitted effect of over 60% in size
# Conditions: PGK/GAPDH coupled, Kinase-Glo luminescence, 60 min; series mostly up to 57.5 µM; activity change, negative = inhibition: at the top concentration
# Description: Several species of the Trypanosomatidae family of parasitic protozoans cause a spectrum of diseases throughout the tropical and subtropical world. Sleeping sickness, caused by two subspecies of Trypanosoma brucei, is endemic to areas of sub-Saharan Africa, while Chagas disease, a manifestation of Trypanosoma cruzi infection, is prevalent throughout Central and South America. In addition, many species of Leishmania are responsible for a range of cutaneous and visceral diseases, causing ulcers, destructive lesions and kalaazar, a lethal infection of the viscera. Collectively, these organisms infect 30 million people worldwide (~500 million live in endemic areas), and account for ~130,000 deaths annually. Given their debilitating and prevalent nature, trypanosomatid parasites impose a heavy medical, economic and social burden on entire populations, primarily in the developing world. The problem is further exacerbated by the fact that existing treatments have progressed little in the past 50 years, and current drugs show high toxicity and poor efficacy. […] Blood-stream stages of T. brucei are entirely dependent on glycolysis as a source of ATP, and the tricarboxylic acid cycle and oxidative phosphorylation are both repressed. Glycolysis in axenically cultured T. cruzi, representing the intracellular pathogenic stage, is also essential for these parasites. […] Previous studies have shown that the glycolytic enzyme, phosphoglycerate kinase (PGK), is a viable target for drugs to kill these parasites. […] NIH Molecular Libraries Probe Production Network [MLPCN] NIH Chemical Genomics Center [NCGC] MLPCN Grant: R03 MH093212 PI Name: Malcolm Walkinshaw, University of Edinburgh
# 3ul of substrate/PGK buffer (columns 1,2,5-48) are dispensed into Greiner white solid bottom 1536-well assay plates; columns 3-4 receive only TEA buffer as 0x PGK controls. Compounds are then transferred via Kalypsys pin tool equipped with 1536-pin array (10nl slotted pins, V&P Scientific, San Diego, CA). Following addition of compound, 1ul of GAPDH (100nM final concentration, all columns) is added to initiate the reaction (this upstream coupling enzyme is necessary for in-well production of PGK substrate, 1,3-bisphosphoglycerate (1,3-BPG), which is unstable and not commercially available). The plates are then incubated at room temperature for 60 minutes. Kinase-Glo Plus reagent is added (2ul) and plates incubated for 10 minutes, before being transferred to a ViewLux high-throughput CCD imager (PerkinElmer) wherein single end-point measurements of luminescence are acquired using a clear filter. All reagents are diluted in an assay buffer consisting of 100mM TEA (pH 7.6), 5mM MgCl2 and 0.01% Tween-20.
# On the % scale 0 is the no-effect control and ±100 the full control effect.
# Phosphoglycerate kinase, glycosomal (Trypanosoma brucei brucei), sequence (P07378 whole entry, looked up): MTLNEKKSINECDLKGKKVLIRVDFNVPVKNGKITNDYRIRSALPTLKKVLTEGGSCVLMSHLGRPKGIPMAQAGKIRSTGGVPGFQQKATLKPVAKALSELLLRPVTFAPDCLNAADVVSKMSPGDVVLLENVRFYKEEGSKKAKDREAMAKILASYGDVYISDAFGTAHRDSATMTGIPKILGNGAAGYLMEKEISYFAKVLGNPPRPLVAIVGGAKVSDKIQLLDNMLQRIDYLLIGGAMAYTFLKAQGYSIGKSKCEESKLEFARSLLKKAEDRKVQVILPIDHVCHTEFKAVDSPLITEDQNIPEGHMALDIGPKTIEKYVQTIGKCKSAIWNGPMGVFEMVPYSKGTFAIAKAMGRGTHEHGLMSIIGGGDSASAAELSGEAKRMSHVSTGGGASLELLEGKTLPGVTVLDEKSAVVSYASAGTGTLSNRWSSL
Compound,"activity change, negative = inhibition [%]",outcome
Cc1cc(C)c(/C=C/c2onc(C)c2S(=O)(=O)N2CCC(C(=O)Nc3ccc(Cl)cc3C)CC2)c(C)c1,1.64,
COc1ccc(-c2cn3c(C)c(C(=O)Nc4cc(C)cc(C)c4)sc3n2)cc1,-0.686,
CSc1ccc(NC(=O)Cn2nnnc2-c2ccccc2F)cc1,,inactive
Cc1ccccc1CNC(=O)C(=O)NCC(c1cccs1)S(=O)(=O)c1cccs1 (configuration not stated),,inactive
COc1ccc(-c2nc3nc(C)cc(C)n3c2Nc2c(C)cccc2C)cc1,-1.29,
CCCN(CCC)C(=O)C(Cc1ccccc1)NS(=O)(=O)c1ccc2c(c1)c(=O)n(C)c(=O)n2C (configuration not stated),-0.144,
COc1ccc(Cn2c(=O)c3oc4ccccc4c3n(CC(=O)Nc3ccc(F)cc3F)c2=O)cc1,,inactive
CSc1ccc(CCNC(=O)c2cc(C)nc3c2c(C)nn3-c2cccc(F)c2)cc1,-6.82,
CCCS(=O)(=O)c1ncc(Cl)c(C(=O)Nc2scc(-c3ccccc3)c2C(=O)OCC)n1,,inactive
Cc1ccc(NC(=O)CSc2nc3ccccc3c3nc(CCn4cncc4C)nn23)cc1F,4.26,
Cc1ccc(Nc2ccc3cc(S(=O)(=O)N4CCCCC4)ccc3n2)cc1F,-1.23,
COc1ccc(NC(=O)CCNS(=O)(=O)c2ccc3c(c2)CCCC(=O)N3)cc1Cl,,inactive
COc1ccc(Cn2ccc3nc(C)c(C(=O)Nc4ccc(C)c(F)c4)cc3c2=O)cc1,,inactive
Cc1ccc(NC(=O)c2oc3ccccc3c2NC(=O)Cc2cccs2)cc1,-7.26,
Cc1ccccc1CNC(=O)c1ccc(NC(=O)N2CCCCc3ccccc32)cc1,9.36,
COc1ccccc1CNC(=O)CCCn1c(=O)c2ccccc2n(CC(=O)Nc2ccc(C)cc2Cl)c1=O,,inactive
Cc1ccc(NC(=O)Cn2cnc3nc4c(cc3c2=O)CCCC4)cc1Cl,-6.55,
Cc1nn(C(=O)c2c(F)cccc2F)c(C)c1S(=O)(=O)N1CCOCC1,,inactive
O=C(CSc1ncc(CO)n1Cc1ccc(F)cc1)NCc1ccco1,-6.21,
COc1ccc(C2C(=O)N(C3CCCCCC3)CC(=O)N2CCc2ccc(Cl)cc2)cc1OC (configuration not stated),,inactive
CCOc1cccc(NC(=O)CSc2ncc(-c3ccc(Cl)cc3)[nH]2)c1,,inactive

Compound,"activity change, negative = inhibition [%]",outcome
Cc1ccc(-c2nnc3c4ccccc4c(C)nn23)cc1NC(=O)c1cccc(Br)c1,7.56,
CCOc1ccccc1NC(=O)Cn1c(=O)n(Cc2ccco2)c(=O)c2sc3ccccc3c21,-8.83,
CCCCc1nn2c(=O)cc(COC(=O)c3ccc(NC(=O)c4ccccc4C)cc3)nc2s1,-1.81,
Cc1ccc(-n2nc(CO)c(C(=O)NCCc3ccccc3)n2)cc1,-11.4,
COc1ccccc1CNC(=O)CCn1c(=O)c2ccccc2n(CC(=O)Nc2ccc(Br)cc2F)c1=O,-3.68,
CCOc1ccccc1CNCc1c(C(=O)O)c(C)n(Cc2ccc(C)cc2)c1C,,inactive
Cc1ccc(Cn2c(=O)n(CCCC(=O)NCc3ccccc3Cl)c(=O)c3ccccc32)cc1,-2.7,
CCCN1CN=C(NS(=O)(=O)c2ccc(NC(C)=O)cc2)NC1,-8.9,
CCC(=O)Nc1c(C(=O)N2CCN(c3ccc(F)cc3)CC2)oc2ccccc12,3.16,
Cc1ccc(NC(=O)c2cn3c4c(ccc(Cl)c4c2=O)OC(C)C3)cc1C (configuration not stated),,inactive
COc1ccc(OC)c(NC(=O)C2CCN(S(=O)(=O)c3ccc(C)cc3)CC2)c1,-0.994,
Cc1ccc(N(CC(=O)NCC(C)c2ccccc2)S(=O)(=O)N(C)C)cc1 (configuration not stated),,inactive
CCc1ccc(CNC(=O)c2cc3cc4ccc(OC)cc4nc3o2)cc1,-5.03,
O=C(CSc1n[nH]c(-c2ccccc2)n1)N1CCCCC1,-1.92,
Cc1cccc(C(=O)NCCc2nc3ccccc3n2Cc2ccccc2Cl)c1,2.99,
CCCCNc1ccc(-c2nc(-c3ccncc3)no2)cc1[N+](=O)[O-],-0.547,
COc1cc(C(=O)NCC(c2ccc(Cl)cc2)N2CCOCC2)cc(OC)c1OC (configuration not stated),1.64,
COc1ccc2c(Sc3ccc(C)cc3)c(C(=O)NC(C)c3ccccc3)[nH]c2c1 (configuration not stated),-15.5,
NC1=NC(c2cc(F)cc(F)c2)n2c(nc3ccccc32)N1 (configuration not stated),1.97,
COc1ccc(-c2noc(CSc3nnc(-c4ccccc4)n3-c3ccc(F)cc3)n2)c(OC)c1,-0.281,
CCc1ccc(NC(=O)N2CCN(C(=O)c3nsc4ccccc34)CC2)cc1,6.83,

Compound,"activity change, negative = inhibition [%]",outcome
CC(=O)c1ccc(NC(=O)c2nc(-c3ccc(C)cc3)n3c2CCCCC3)cc1,,inactive
CCCCOc1ccc(CNC(=O)c2ccc3c(c2)N(C)C(=O)C2CCCCN32)cc1 (configuration not stated),-2.79,
Cc1oc2ncnc(N3CCOCC3)c2c1C(=O)NCCc1ccccc1,-4.29,
O=C(c1ccc(Br)cc1)N(Cc1cccs1)c1ccc(F)cc1,3.55,
CCc1cccc(NC(=O)CSc2nccn2C)c1,0.152,
O=C(Nc1ccc(F)cc1F)c1cnn(-c2ccc(F)cc2)c1-n1cccc1,-3.35,
O=C(CSc1nc2ccccc2nc1Cc1ccccc1)N1CCCCC1,,inactive
COc1ccc(-c2c(C)nn3c(N4CCC(C(=O)NCCC(C)C)CC4)cc(C)nc23)cc1OC,0.974,
CC1=Nc2cc(C(=O)NCc3ccc(C)cc3)ccc2Sc2ccc(Cl)cc21,,inactive
COc1ccccc1CNC(=O)c1ccccc1NC(=O)c1nsc2ccccc12,-6.03,
CCC1CN(S(=O)(=O)c2cc(-c3cc(C)no3)ccc2C)c2cc(C)ccc2O1 (configuration not stated),-0.193,
COc1ccccc1CNC(=O)c1ccc(NC(=O)N2CC(C)Sc3ccccc32)cc1 (configuration not stated),3.38,
O=C(Cn1c(-c2cccs2)cc2ccccc21)NCCc1ccc(Cl)cc1,-6.23,
COc1ccc(OC)c(-c2nc(C(N)=O)c3c(n2)n(-c2ccc4c(c2)OCO4)c(=O)n3C)c1,,inactive
Cc1ccc(Cl)cc1NC(=O)CCS(=O)(=O)c1ccc(Br)s1,-2.54,
CCc1ccccc1NC(=O)CSc1nnc(-c2ccccc2)c(-c2ccccc2)n1,9.96,
CC(=O)Nc1cc(C(=O)NCc2ccc(F)cc2Cl)ccc1Sc1ccc(Cl)cc1,8.65,
O=C(NCc1ccccc1Cl)C1=Cc2cc(Br)ccc2OC1,-7.68,
O=C1CCCc2cc(S(=O)(=O)N3CCCC(C(=O)NCc4ccccc4)C3)ccc2N1 (configuration not stated),6.57,
COc1ccc(-c2cn3c(n2)sc2cc(C(=O)Nc4ccc(F)cc4)ccc23)cc1,-9.23,
